Hits are enriched below; roughly 11% of the tested compounds scored in any of these assays.
12-hLO inh: qHTS Assay for Inhibitors of 12-hLO (12-human lipoxygenase). Polyunsaturated fatty acid lipoxygenase ALOX12 (Homo sapiens), P18054. purified 12-hLO, xylenol orange hydroperoxide absorbance. Potency, µM (highest dose often 57.1 µM), without a hit: top-dose activity change, negative = inhibition, most hits filed as inhibitors. actives 0.12% (n = 150,000); active means well fitted curve in the direction sought with a large enough effect; inconclusive means small, poorly fitted or top-dose-only effect, or another doubt; inactive means no such curve, though single readings can be large; an effect the other way counts as inactive or inconclusive; further: potency means the concentration at half of the fitted maximal effect; nearly all actives have a fitted effect of over 55% in size
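Xylenol orange chromogenic assay: hydroperoxide from 12hLO oxidises Fe(II), giving red-shifted Fe(III)-XO absorbance. Conditions: 150 nM enzyme, 40 uM arachidonic acid, 25 mM Hepes pH 7.0, 0.01% Triton X-100, 30 min, room temperature.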
IMPase Li inh: qHTS Assay for Identifying the Cell-Membrane Permeable IMPase Inhibitors: Potentiation with Lithium; CHO-M1 cells, IP1 TR-FRET (IP-One), carbachol + lithium; Potency, µM (series often up to 59.4 µM), without a hit: top-dose activity, negative = IMPase inhibition, usual class: inhibitors; actives 0.35% (n = 210,000); active means well fitted curve in the direction sought with a large enough effect; inconclusive means small, poorly fitted or top-dose-only effect, or another doubt; inactive means no such curve, though single readings can be large; an effect the other way counts as inactive or inconclusive;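 further: IP1 builds up when IMPase is blocked and the TR-FRET signal falls; potency means the concentration at half of the fitted maximal effect; plate controls were basal vehicle for no effect and high inhibitor control for full effect; nearly all actives have a fitted effect of over 50% in size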
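Lithium-sensitised IP1 accumulation assay; M1-expressing CHO cells treated 30 min at 37C with compound. Competitive antibody detection by time-resolved FRET followed a 10 min room-temperature lysis step.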
HPGD block: qHTS Assay for Inhibitors of HPGD (15-Hydroxyprostaglandin Dehydrogenase) | 15-hydroxyprostaglandin dehydrogenase [NAD(+)] (Homo sapiens), P15428 | AID 894, 2007 | purified HPGD, NADH fluorescence kinetic, PGE2 substrate | Potency, µM, for the others: top-dose activity change, negative = inhibition, most hits filed as inhibitors | actives 4.3% (n = 150,000); further: potency means the concentration at half of the fitted maximal effect
Target sequence (P15428 whole entry, looked up): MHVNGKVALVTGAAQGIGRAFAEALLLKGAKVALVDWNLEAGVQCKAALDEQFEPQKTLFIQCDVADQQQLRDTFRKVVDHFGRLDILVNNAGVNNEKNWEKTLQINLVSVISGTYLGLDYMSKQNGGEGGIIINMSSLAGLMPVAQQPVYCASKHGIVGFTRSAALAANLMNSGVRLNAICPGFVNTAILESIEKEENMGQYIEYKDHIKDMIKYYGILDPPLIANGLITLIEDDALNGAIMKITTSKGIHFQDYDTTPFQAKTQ
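20 nM HPGD preincubated 15 min at room temperature with compound in 50 mM Tris-HCl pH 8, 0.01% Tween 20. Started with 1 mM NAD+ and 30 uM prostaglandin E2; NADH fluorescence (360/450 nm) read 5 times over 30-s intervals, last minus first.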
PNC inhibitor: High Content Assay for Compounds that inhibit the Assembly of the Perinucleolar Compartment. actives 3.1% (n = 140,000). activity change (PNC), negative = inhibition, % at 10 µM. AID 2417, 2010. PC3M PTB-GFP, PNC prevalence imaging, 16 h; hits give low values;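 active means readout at or below -70, meaning at least 70% loss of cells showing the perinucleolar compartment, a nuclear body marking cancer cells; inconclusive means readout between -30 and a set limit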;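 further: plate controls were DMSO wells for no effect and camptothecin positive control wells for full effect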
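PC3M cells stably expressing PTB-GFP, 750–1000 cells/well, treated 16 h at 37 °C with compound (23 nl of library stock), in duplicate. After paraformaldehyde fixation and Hoechst stain, imaged at 20x; PNC prevalence scored by image analysis.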
IMPase cell inh: qHTS Assay for Identifying the Cell-Membrane Permeable IMPase Inhibitors; Inositol monophosphatase 1 (Rattus norvegicus), P97697; CHO-M1 cells, IP1 accumulation, HTRF TR-FRET ratio; inhibition (IP1 accumulation), % at 46.1 µM; 120,000 tested, under 10 active; active means well fitted curve in the direction sought with a large enough effect in the signal ratio, not every such curve was filed as active; inconclusive means small, poorly fitted or top-dose-only effect, or a change in a side signal; inactive means no such curve, though single readings can be large or run the other way; the % refers to the signal ratio;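 further: cells stimulated with carbachol in lithium chloride buffer; plate controls were DMSO basal wells for no effect and reference inhibitor wells for full effect; higher means more IMPase inhibition seen as more IP1 and lower FRET ratio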
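CHO-M1, 2000 cells/well, cultured 16–30 h; cpd up to 46 uM; carbachol (50 uM solution, stimulation buffer w/ 50 mM LiCl, pH 7.4), 30 min 37C; IP-One TR-FRET, 10 min RT; Ex 320/Em 665, 620; Hill-fit AC50.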
ALDH1A1 block: qHTS Assay for Inhibitors of Aldehyde Dehydrogenase 1 (ALDH1A1); Potency, µM (highest dose often 75.3 µM), without a hit: top-dose activity, negative = inhibition, usual class: inhibitors; Purified ALDH1A1, NADH fluorescence, propionaldehyde substrate; AID 1030, 2008; actives 7.3% (n = 220,000);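 further: potency means the concentration at half of the fitted maximal effect; plate controls were no enzyme wells and a reference inhibitor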
Target sequence (P00352 whole entry, looked up): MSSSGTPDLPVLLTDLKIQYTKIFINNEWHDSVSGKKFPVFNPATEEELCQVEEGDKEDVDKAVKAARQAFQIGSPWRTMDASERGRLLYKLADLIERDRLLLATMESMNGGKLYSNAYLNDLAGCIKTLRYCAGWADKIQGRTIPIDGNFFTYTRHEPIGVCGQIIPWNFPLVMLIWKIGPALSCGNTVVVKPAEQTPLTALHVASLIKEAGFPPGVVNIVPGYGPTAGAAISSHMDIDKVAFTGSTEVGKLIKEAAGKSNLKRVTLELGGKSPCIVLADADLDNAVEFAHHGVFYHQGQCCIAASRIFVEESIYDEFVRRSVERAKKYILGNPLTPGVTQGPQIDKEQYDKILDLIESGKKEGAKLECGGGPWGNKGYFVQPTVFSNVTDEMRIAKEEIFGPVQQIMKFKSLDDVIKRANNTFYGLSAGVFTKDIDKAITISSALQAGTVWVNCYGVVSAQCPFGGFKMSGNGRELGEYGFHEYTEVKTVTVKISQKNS
Numbers without * were called inactive; ? = inconclusive; . = no result shown; [ ] = dose if it differs, or a comment. Unless noted, the call rests on the fitted dose curve; in most records, active means well fitted inhibition curve with a large enough effect (not every such curve was filed as active); inconclusive means small, poorly fitted or top-dose-only effect, or another doubt; inactive means no such curve, though single readings can be large or run the other way. Unless noted, on the % scale 0 is the no-effect control and ±100 the full control effect.

SMILES	12-hLO inh	IMPase Li inh	HPGD block	PNC inhibitor	IMPase cell inh	ALDH1A1 block
CCC(C)c1ccc(O)c(NC(=S)NC(=O)c2cccnc2)c1 (centres undefined)	.	-9%	.	.	.	32µM*
CCSc1n[nH]c(=S)s1	.	-10%	.	.	.	1.8µM*
Fc1ccc(CSc2nncn2NCc2ccccc2)cc1	-6%	-3%	2%	-21	?	4%
COc1ccccc1NC(=O)N1c2ccc(F)cc2CCC1C (centres undefined)	6%	37%[38.3 µM]	-5%	11	3	22µM*
COc1cc2nc(N3CCN(C(=O)OCc4ccccc4)C(C(=O)NC(C)(C)C)C3)nc(N)c2cc1OC (centres undefined)	.	16%	?	.	.	?
COc1ccc(OCc2nc3ccccc3n2Cc2ccccc2Cl)cc1	.	.	.	.	0	.
COc1ccc(OC)c(Nc2nc(-c3sc(N)nc3C)cs2)c1	-8%	14%	-27%	33	16	?
COc1ccc(-c2nc3cnc(N4CCOCC4)nc3n(C)c2=O)cc1	.	0%	.	.	.	22%
COc1ccc(-c2n(Cc3ccccc3)c3ccccc3[n+]2Cc2ccccc2)cc1	.	26%	.	.	.	?
CCC(C)C(=O)Nc1nc(-c2ccc3c(c2)NC(=O)CO3)cs1 (centres undefined)	-1%	-4%[38.3 µM]	-26%	45	5	20µM*
CC1(C)CC(=O)C(N=Nc2ccc(C(F)(F)F)cc2[N+](=O)[O-])=C(O)C1	.	.	.	.	.	3.5µM*
O=C(c1oc(=O)c2ccccc2c1-c1ccccc1)N1CCOCC1	0%	-25%[38.3 µM]	-2%	22	2	?
COc1ccc(S(=O)(=O)NC(C)(C)C)cc1-c1nnc2c3ccccc3c(C)nn12	4%	24%[38.3 µM]	-29%	36	7	6%
O=S(=O)(N/N=C\c1ccc(-c2ccccc2Cl)o1)c1ccccc1	-24%	6%	16µM*	?	5	-2%
O=C(COC(=O)Cc1ccc(Cl)cc1)Nc1cc(S(=O)(=O)N2CCOCC2)ccc1N1CCCC1	0%	1%	-8%	5	.	?
CC1CC(C)(C)Nc2ccc(N=O)cc21 (centres undefined)	.	52%	.	.	.	10µM*
O=C(CC(Nc1ccc(F)cc1)C(=O)OCC(=O)c1cccs1)c1ccccc1 (centres undefined)	-8%	-3%	-15%	7	-5	11µM*
O=C(Nc1cnn(Cc2ccc(Cl)cc2Cl)c1)c1noc2c1CCCC2	-9%	13%	-26%	29	-13	14µM*
CC(=O)O[C@@H]1C(=O)[C@@]2(C)[C@H](O)C[C@H]3OC[C@]3(OC(C)=O)[C@@H]2[C@H](OC(=O)c2ccccc2)[C@@]2(O)C[C@H](OC(=O)[C@@H](O)[C@@H](NC(=O)c3ccccc3)c3ccccc3)C(C)=C1C2(C)C (stereo in doubt)	-2%[25.6 µM]	-13%	-3%	.	0[20.6 µM]	2%[20.9 µM]
COc1ccc(C(=O)NC(=S)NCCc2ccccc2)cc1	.	15%	.	.	.	14µM*
O=C(CCl)NCCN1C(=O)S/C(=C\c2cccnc2)C1=O	.	12%	.	.	.	1.6µM*
COc1ccc(CCNC(=O)c2ccc(Nc3nc4ccccc4n4nnnc34)cc2)cc1OC	.	.	.	.	-8	.
Cc1ccc(S(=O)(=O)CC(=O)c2cc(C)c(O)c(C)c2)cc1	.	9%	.	.	.	1.8µM*
O=C(COc1cccnc1[N+](=O)[O-])N1N=C(c2ccc(Cl)cc2)CC1c1ccco1 (centres undefined)	.	13%	.	.	.	13µM*
O=C(Nc1nnc(C(F)(F)F)s1)c1ccc(Br)s1	.	-2%	.	.	.	2%
SMILES	12-hLO inh	IMPase Li inh	HPGD block	PNC inhibitor	IMPase cell inh	ALDH1A1 block
Cc1cc(NC(=O)CSc2nc(-c3ccccc3)c(C#N)c(=O)[nH]2)no1	13%	7.9µM*	-20%	?	?	-4%
Cc1ccccc1C(=O)NC(=S)Nc1sc2c(c1C#N)CCC(C)C2 (centres undefined)	?	-10%[38.3 µM]	-21%	?	-6	10µM*
Cc1cccc2cc(CN(Cc3cccs3)Cc3nnnn3Cc3ccccc3)c(=O)[nH]c12	-7%	10%[38.3 µM]	-29%	-3	4	2.8µM*
O=C(NC(=S)N1CCN(c2ccc([N+](=O)[O-])cc2)CC1)c1ccccc1F	-7%	1%	-18%	-23	.	25µM*
O=C(NC1CCCC1)c1cc(-c2cccs2)on1	-4%	-4%[38.3 µM]	13µM*	-18	7	?
CCCCCCOc1ccc(C(CC(N)=O)C(=O)O)cc1 (centres undefined)	.	4%	.	.	.	0%
COc1cccc(-c2nc(CS(=O)(=O)CC(=O)N3CCN(c4ccccn4)CC3)c(C)o2)c1	-1%	23%[38.3 µM]	-10%	?	-3	32µM*
O=C(COC(=O)c1ccccc1Nc1ccc(SC(F)F)cc1)NCc1ccco1	-2%	-3%[38.3 µM]	14µM*	25	6	-7%
N#CC1=C(N)SC(N)=C(C#N)C1C1C=CCCC1 (centres undefined)	-5%	-7%	-23%	338	-7	22µM*
CSc1ccc(S(=O)(=O)NCc2ccccc2)cc1	6%	15%[38.3 µM]	-24%	-3	4	?
O=C(CSc1nnc(-c2ccccc2Cl)o1)Nc1ccc2c(c1)OCCO2	-1%	0%	-10%	-13	?	20µM*
Cc1ccc(S(=O)(=O)N2CCN(c3nc(C)nc4sc5c(c34)CCC(C)C5)CC2)cc1 (centres undefined)	0%	3%[38.3 µM]	-9%	-23	-1	16%
O=C(c1ccco1)N1CCN(c2ccc([N+](=O)[O-])c(N3CCOCC3)c2)CC1	.	8%	.	.	.	3%
Cc1nn(-c2cccc3cccnc23)c(=O)c2ccccc12	-1%	29%[38.3 µM]	-9%	34	-2	-1%
Cc1ccc(C(=O)N2CCN(S(=O)(=O)c3ccc(C)c([N+](=O)[O-])c3)C2)cc1	.	9%	.	.	.	-8%
O=C(NCc1ccc2c(c1)CCO2)Nc1ccccc1	.	.	.	.	.	-12%
Cc1ccc(NC(=O)CCCn2c3ccccc3c(=O)c3cc(C)ccc32)c(Br)c1	.	.	.	.	-11	.
COc1cccc2sc(Nc3nc(-c4cc5ccccc5oc4=O)cs3)nc12	-3%	11%	?	-84*	9	?
O=C1CS/C(=N/N=C/c2ccccc2)N1Cc1ccco1	.	.	.	.	.	11µM*
Cc1ccc[n+](/C(C(=S)NCc2ccco2)=C(/[O-])c2ccccc2Cl)c1	-6%	26%[38.3 µM]	-8%	-5	-3	-1%
CC(C)N(CC(=O)O)CC(=O)O	0%[11.4 µM]	3%	2%	.	.	?
